Experimental findings from PubChem BioAssay (Tox21) are described below.

The structures appear in SMILES notation. Values without a mark were called inactive. Results filed as inconclusive are left out. The source made the active and inactive calls. Unless noted, calls follow the shape of the dose curve; as a rule, active = well fitted curve in the direction sought with a large enough effect in the repeat runs; inconclusive = weak or mixed curves; inactive = no such curve, though single readings can be large; an effect the other way counts as inactive or inconclusive.

Experiment [1] is described as follows: A CellTox Green Cytotoxicity Assay to monitor cytotoxicity in HepG2 cells - 0 hour (AID 1224882). Also: nearly all actives have a fitted effect of over 35% in size. In a few lines: (§1)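 Cells and non-lytic dye reagent are dispensed together (600 HepG2 cells/well) and incubated 5 h before DMSO compound transfer. Kinetic fluorescence is then recorded in the same wells during 40 h at 37 C.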
Experiment [2] in a line: qHTS RealTime-Glo MT Cell Viability Assay in HepG2 cells - 16 hour (AID 1224885). Also: nearly all actives have a fitted effect of over 50% in size. Also: potency is read from the fitted curve at half-maximal effect. The method, boiled down:
(§2)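 Cells + NanoLuc/prosubstrate dispensed (600 cells/well) → 5 h at 37 C/5% CO2 → compounds in DMSO transferred → 40 h incubation at 37 C, luminescence read at 0, 8, 16, 24, 32, 40 h.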

Experiment [3] is described as follows: qHTS RealTime-Glo MT Cell Viability Assay in HEK293 cells - 8 hour (AID 1224887). Also: nearly all actives have a fitted effect of over 50% in size. Also: potency is read from the fitted curve at half-maximal effect. In a few lines: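 Real-time viability in HEK293: signal arises when living cells convert a prosubstrate for NanoLuc in the medium, so luminescence tracks viable cell number. Compound (23 nL, DMSO) added 5 h post-seeding; kinetic reads at 0–40 h, 37 C.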
Experiment [4] can be described thus: qHTS RealTime-Glo MT Cell Viability Assay in HepG2 cells - 0 hour (AID 1224889). Also: nearly all actives have a fitted effect of over 50% in size. In a few lines:
as §2

Experiment [5] can be described thus: qHTS assay to identify small molecule antagonists of the estrogen receptor alpha (ER-alpha) signaling pathway using the BG1 cell line in the presence of 0.1 nM 17-beta-estradiol - cell viability counter screen (AID 1259241). Also: nearly all actives have a fitted effect of over 40% in size. In a few lines:
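VM7Luc4E2 cells (endogenous full-length ER-alpha, 4xERE-luciferase), cultured 5 days in charcoal-stripped serum, exposed to compounds with 0.1 nM 17beta-estradiol (final) for 22 hr at 37C. Viability read in same wells as live-cell protease fluorescence after 30 min.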

The nature of experiment [6]: qHTS assay to identify small molecule antagonists of the androgen receptor (AR) signaling pathway using the MDA cell line in the presence of 0.5 nM R1881 - cell viability counter screen (AID 1259242). Also: nearly all actives have a fitted effect of over 45% in size. Also: potency is read from the fitted curve at half-maximal effect. The method, boiled down:
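Steps: plate MDA-kb2 cells, rest 5 hr at 37C without CO2; pin in compounds in DMSO; add R1881 to 0.5 nM final; incubate 16 hr; add CellTiter-Fluor, 30 min; read fluorescence.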

For experiment [7], the target named is Androgen receptor (Homo sapiens) (UniProt P10275). Description: qHTS assay to identify small molecule antagonists of the androgen receptor (AR) signaling pathway using the MDA cell line in the presence of 0.5 nM R1881 (AID 1259243). Also: nearly all actives have a fitted effect of over 50% in size. The method, boiled down:
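Stably transfected MDA-kb2 cells express luciferase from an MMTV promoter bearing both AR and GR response elements. Compounds plus 0.5 nM R1881 (final) were incubated 16 hr at 37C without CO2, then luminescence measured.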

The nature of experiment [8]: qHTS assay to identify small molecule HDAC inhibitors - cell viability counter screen (AID 1259365). The method, boiled down: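 Wild-type HCT-116 cells, 1,500/well, cultured overnight, then compound-treated 2 h at 37 C. Viability measured as ATP luminescence with CellTiter-Glo after 30 min at room temperature.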
Experiment [9] in a line: qHTS assay to identify small molecule agonists of the sonic hedgehog signaling (Shh) pathway - cell viability counter screen (AID 1259366). Also: nearly all actives have a fitted effect of over 50% in size. Also: potency is read from the fitted curve at half-maximal effect. In a few lines:
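NIH/3T3-derived Gli1-Luc reporter cells, 2,000 per well, received compound after 4 h and were treated about 23 h at 37C. Viability measured in the same wells by CellTiter-Fluor fluorescence after 1 h.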

Experiment [10] in a line: qHTS assay to identify small molecule agonists of the sonic hedgehog signaling (Shh) pathway (AID 1259368; calls by dose curve; also: nearly all actives have a fitted effect of over 15% in size; also: potency is read from the fitted curve at half-maximal effect). The method, boiled down:
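Cells of a mouse NIH/3T3 clone stably expressing luciferase under the Gli1 transcriptional response element are exposed to test chemicals for 24 hr at 37 C. Pathway activation is detected as a rise in luminescence.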

Experiment [11] is described as follows: qHTS assay to identify small molecule antagonists of the sonic hedgehog signaling (Shh) pathway (AID 1259369; calls by dose curve; also: nearly all actives have a fitted effect of over 45% in size; also: potency is read from the fitted curve at half-maximal effect). The method, boiled down: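 Cells are plated and held 4hr at 37 C, compounds (DMSO) are pinned in, conditioned medium is added to stimulate the pathway, and after 24hr luciferase reagent is added for 30min before luminescence is read.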
Experiment [12] in a line: qHTS RealTime-Glo MT Cell Viability Assay in HEK293 cells - 24 hour (AID 1224886). Also: nearly all actives have a fitted effect of over 50% in size. Also: potency is read from the fitted curve at half-maximal effect. In a few lines: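 Tox21 10K qHTS, HEK293, 600 cells/well, RealTime-Glo reagent co-dispensed with cells; 5 h preincubation, compound by pintool, 37 C, luminescence at 0–40 h.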
Experiment [13] can be described thus: qHTS assay to identify small molecule HDAC inhibitors (AID 1259364). Also: potency is read from the fitted curve at half-maximal effect.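 Also: wild-type HCT-116 cells with endogenous class I/II HDAC activity; nearly all actives have a fitted effect of over 45% in size.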 The method, boiled down:
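Cells (HCT-116, wild type) are seeded at 1,500 per well, incubated overnight, treated with compound in DMSO for 2 hr, then developed with HDAC-Glo I/II reagent for 30 min at room temperature.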

Experiment [14] is described as follows: qHTS assay to identify small molecule antagonists of the sonic hedgehog signaling (Shh) pathway - cell viability counter screen (AID 1259367). Also: nearly all actives have a fitted effect of over 55% in size. Also: potency is read from the fitted curve at half-maximal effect. In a few lines: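 Fluorescence read-out (CellTiter-Fluor, 1 hr at 37C) taken after 23 hr compound treatment of 3T3 Gli1-Luc cells stimulated with conditioned medium. Cells were seeded at 2,000 per well and pre-incubated 4 hr.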

A short description of experiment [15]: A CellTox Green Cytotoxicity Assay to monitor cytotoxicity in HEK293 cells - 16 hour (AID 1224888). Also: nearly all actives have a fitted effect of over 35% in size. Also: potency is read from the fitted curve at half-maximal effect. In a few lines: (§3)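 Cells (HEK293, 600/well) and dye reagent are dispensed together. After 5 h at 37 C, 23 nL compound is pinned in. Plates stay at 37 C for 40 h with fluorescence read at 0h, 8h, 16h, 24h, 32h and 40h.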
Experiment [16] can be described thus: A CellTox Green Cytotoxicity Assay to monitor cytotoxicity in HepG2 cells - 8 hour (AID 1224890). Also: nearly all actives have a fitted effect of over 45% in size. The method, boiled down: as §1
The target of experiment [17] is Estrogen receptor (Homo sapiens) (UniProt P03372). Description: qHTS assay to identify small molecule antagonists of the estrogen receptor alpha (ER-alpha) signaling pathway using the BG1 cell line in the presence of 0.1 nM 17-beta-estradiol (AID 1259244). Also: nearly all actives have a fitted effect of over 50% in size. Also: potency is read from the fitted curve at half-maximal effect. The method, boiled down: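 Antagonist mode: compounds in DMSO are pinned onto VM7Luc4E2 reporter cells, 0.1 nM final 17beta-estradiol is added, and after 22 h at 37C luciferase luminescence is measured with ONE-Glo.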
Chain of Estrogen receptor (Homo sapiens) (P03372 whole entry, looked up): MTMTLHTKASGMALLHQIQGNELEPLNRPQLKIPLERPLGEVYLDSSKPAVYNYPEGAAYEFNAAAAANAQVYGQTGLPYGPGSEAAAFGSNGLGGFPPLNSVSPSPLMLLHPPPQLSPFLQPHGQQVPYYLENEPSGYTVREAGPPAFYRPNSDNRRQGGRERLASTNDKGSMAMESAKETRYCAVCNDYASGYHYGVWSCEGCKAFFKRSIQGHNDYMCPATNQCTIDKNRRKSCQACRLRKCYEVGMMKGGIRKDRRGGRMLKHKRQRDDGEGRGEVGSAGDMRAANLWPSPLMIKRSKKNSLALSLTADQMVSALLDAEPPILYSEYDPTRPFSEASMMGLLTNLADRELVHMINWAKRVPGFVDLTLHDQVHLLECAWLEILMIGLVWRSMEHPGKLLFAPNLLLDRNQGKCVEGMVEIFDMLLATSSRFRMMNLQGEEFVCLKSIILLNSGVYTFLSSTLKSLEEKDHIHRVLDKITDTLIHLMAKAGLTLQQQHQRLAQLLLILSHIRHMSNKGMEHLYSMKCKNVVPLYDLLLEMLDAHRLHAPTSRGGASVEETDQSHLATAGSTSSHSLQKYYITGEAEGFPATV

A short description of experiment [18]: A CellTox Green Cytotoxicity Assay to monitor cytotoxicity in HEK293 cells - 8 hour (AID 1224884). Also: nearly all actives have a fitted effect of over 35% in size. The method, boiled down: as §3

Chain of Androgen receptor (Homo sapiens) (P10275 whole entry, looked up): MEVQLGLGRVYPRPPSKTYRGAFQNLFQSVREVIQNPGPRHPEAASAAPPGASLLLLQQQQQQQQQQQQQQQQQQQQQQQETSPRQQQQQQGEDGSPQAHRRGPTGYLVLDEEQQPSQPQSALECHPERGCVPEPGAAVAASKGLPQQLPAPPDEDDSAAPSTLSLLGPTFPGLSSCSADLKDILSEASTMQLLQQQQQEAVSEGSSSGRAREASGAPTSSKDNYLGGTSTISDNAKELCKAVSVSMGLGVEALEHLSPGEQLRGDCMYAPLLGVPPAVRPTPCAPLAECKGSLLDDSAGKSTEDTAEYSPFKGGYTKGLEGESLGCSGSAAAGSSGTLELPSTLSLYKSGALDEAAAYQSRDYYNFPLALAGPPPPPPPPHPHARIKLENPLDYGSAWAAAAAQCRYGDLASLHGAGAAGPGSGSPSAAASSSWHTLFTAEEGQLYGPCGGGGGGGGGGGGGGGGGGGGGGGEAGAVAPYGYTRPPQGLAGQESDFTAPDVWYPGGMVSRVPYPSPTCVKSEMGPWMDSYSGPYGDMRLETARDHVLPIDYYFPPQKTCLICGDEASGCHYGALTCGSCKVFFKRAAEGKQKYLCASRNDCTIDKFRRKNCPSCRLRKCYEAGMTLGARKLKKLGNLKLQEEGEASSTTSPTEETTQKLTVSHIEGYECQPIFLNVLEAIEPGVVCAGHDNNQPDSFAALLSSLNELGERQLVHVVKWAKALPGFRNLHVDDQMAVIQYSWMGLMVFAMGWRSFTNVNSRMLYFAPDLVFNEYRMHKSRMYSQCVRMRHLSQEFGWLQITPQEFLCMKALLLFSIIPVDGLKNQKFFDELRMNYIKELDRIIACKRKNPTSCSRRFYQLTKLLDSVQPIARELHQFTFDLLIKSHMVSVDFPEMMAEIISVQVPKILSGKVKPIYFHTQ

For the molecule `O=C(NO)c1ccccc1`, the Potency entry in [1], in experiment [2], in [3], in experiment [4], in experiment [5] and in experiment [6] was “inactive” in each case. Also, the Potency result in experiment [7], in [8] and in experiment [10] was “inactive” in each case. For the same molecule, the results for the Potency in [9] and in [11] were 26 µM (active) and 29.2 µM (active), respectively.

With `CNCC[C@H](Oc1cccc2ccccc12)c1cccs1`, the Potency result in experiment [1], in experiment [5], in [13], in experiment [8] and in experiment [10] was “inactive” each time. Moreover, the Potency in experiment [2] was 23.9 µM (active); in [12], 23.9 µM (active); in experiment [6], 26.6 µM (active); in experiment [9] it was 26.6 µM (active); in experiment [14] it was 33.5 µM (active); in experiment [11] it was 2.37 µM (active).

With `CC(C)=CCCC(C)O` (centres undefined), the Potency entry in experiment [1], in [2], in experiment [12], in [3], in experiment [15] and in experiment [4] was “inactive” in each case. In addition, the Potency entry in experiment [16], in [5], in experiment [6], in experiment [7], in experiment [17] and in experiment [9] was “inactive” throughout. In addition, the Potency result in experiment [14], in experiment [10] and in [11] was “inactive” throughout.

With `Cc1cc2c(C(C)C)c(O)c(O)c(C=O)c2c(O)c1-c1c(C)cc2c(C(C)C)c(O)c(O)c(C=O)c2c1O`, the Potency entry in [1], in experiment [4], in experiment [16], in [5], in [17] and in [8] was “inactive” each time. The Potency result in experiment [10] is “inactive”. The results for the Potency in experiment [12] and in experiment [15] were 10.7 µM (active) and 16.9 µM (active), respectively.

On to `CCCCN(CCCC)CCC(O)c1cc2c(Cl)cc(Cl)cc2c2cc(C(F)(F)F)ccc12` (centres undefined), for which the Potency entry in [1], in experiment [12], in experiment [3], in [15], in experiment [4] and in [5] was “inactive” throughout. The Potency result in [17], in experiment [13], in experiment [8], in experiment [9], in [14] and in experiment [10] was “inactive” in each case.

`CCCCCCOc1ccc(O)cc1`: the Potency result in experiment [1], in experiment [18], in experiment [15], in [4], in experiment [5] and in experiment [6] was “inactive” throughout. The Potency entry in experiment [17], in [8], in experiment [9], in experiment [10] and in experiment [11] was “inactive” each time. Also, the Potency in [12] and in [3] was 0.0617 µM (active) in each case.

As to `CCCCOC(=O)C(C)CC` (centres undefined), the Potency result in experiment [1], in experiment [2], in [12], in experiment [3], in experiment [15] and in experiment [4] was “inactive” throughout. Further, the Potency entry in [16], in experiment [6], in [17], in experiment [13], in [8] and in experiment [9] was “inactive” each time. For the same molecule, the Potency entry in experiment [14] and in experiment [10] was “inactive” in each case.

For the molecule `Cc1cn[nH]c1`, the Potency result in [1], in experiment [2], in experiment [12], in experiment [3], in [15] and in experiment [4] was “inactive” in each case. Besides, the Potency entry in experiment [16], in experiment [5], in experiment [6], in experiment [7], in [17] and in experiment [13] was “inactive” in each case. The Potency result in experiment [8], in experiment [9], in [14], in experiment [10] and in experiment [11] was “inactive” each time.

`CNC(=O)c1cc(Oc2ccc(NC(=O)Nc3ccc(Cl)c(C(F)(F)F)c3)cc2)ccn1`: the Potency entry in [1], in experiment [18], in experiment [15], in experiment [4], in experiment [16] and in experiment [13] was “inactive” each time. Moreover, the Potency entry in experiment [10] is “inactive”. Moreover, the Potency is 3.38 µM (active) in [12]; 4.25 µM (active) in experiment [3]; 26.6 µM (active) in experiment [6]; 26.6 µM (active) in experiment [17]; 26.6 µM (active) in experiment [11].

Regarding `CC(C)(C)C1=CC(=O)C=C(C(C)(C)C)C1=O`, the Potency entry in experiment [1], in experiment [2], in experiment [12], in [3], in experiment [15] and in experiment [4] was “inactive” each time. Further, the Potency entry in experiment [16], in experiment [5], in experiment [6], in experiment [17], in [13] and in experiment [8] was “inactive” in each case. Further, the Potency entry in experiment [9], in experiment [14], in [10] and in [11] was “inactive” each time.

With `C=C(C)CCCC`, the Potency result in experiment [1], in [2], in experiment [12], in [3], in experiment [15] and in experiment [4] was “inactive” each time. Also, the Potency result in [16], in experiment [5], in experiment [6], in experiment [7], in [17] and in experiment [13] was “inactive” in each case. The Potency entry in experiment [8], in experiment [9], in experiment [14] and in experiment [10] was “inactive” in each case.

For the molecule `O=C(Oc1ccccc1)c1cccc(C(=O)Oc2ccccc2)c1`, the Potency result in [1], in experiment [2], in experiment [15], in experiment [4], in experiment [16] and in [5] was “inactive” each time. In addition, the Potency entry in experiment [7], in experiment [8], in [9], in experiment [14] and in [11] was “inactive” each time. Further, the Potency in experiment [13] was 0.0885 µM (active); in experiment [10], 2.29 µM (active).
